High-throughput results deposited in PubChem by National Center for Advancing Translational Sciences (NCATS).
KDM5B inh = inhibitors of human KDM5B histone demethylase | Q9UGL1 | KDM5B demethylase, FDH-coupled NADH fluorescence (FDH is formaldehyde dehydrogenase) | Potency, µM (doses to about 57.7 µM), usual class: inhibitors | 220,000 tested, 2.6% active; active means well fitted inhibition curve with a large enough effect; further: 0% is about no effect; nearly all actives have a fitted effect of over 70% in size
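Compound dilutions met 200 nM (final) KDM5BΔAP for 10 min at room temperature before substrate addition. The substrate mix held 12.5 µM H3K4me3 with cofactors 25 µM α-ketoglutarate and 50 µM Fe²⁺. NADH signal gain over 30 min defined activity.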
* hit, by the source's call; i = inactive. This is one part of a sample in which hits are shown more often than they occur. Potency means the concentration at half of the fitted maximal effect.

SMILES | KDM5B inh
Cc1cnn(C(C)c2nc(-c3cccnn3)no2)c1 (stereo not given) | i
O=C(Nc1ccc(Cl)cc1)N1CCn2c(nn(-c3ccc(F)cc3)c2=O)C1 | i
CS(=O)(=O)N1CCc2ccc(C(=O)Nc3ccc(F)cc3)cc21 | i
C=CCOC(=O)N(C)Cc1cn([C@@H]2CN[C@H](C(=O)NC)C2)nn1 | i
COc1ccc(C2NC(=O)N(CC(=O)N3CCC(C)CC3)C3=C2C(=O)OC3)cc1 (stereo not given) | i
COc1ccccc1CC(=O)NCc1nnc2ccc(-c3ccccc3)nn12 | i
Cc1noc2c(-c3cn[nH]c3)cc(-c3ccccc3)nc12 | i
Cc1ccc(OCCCC(=O)Oc2ccc3c(C)cc(=O)oc3c2)cc1 | i
CCOCc1nc(C2CCCN(C(=O)C(C)C)C2)no1 (stereo not given) | i
c1cncc(-c2nnc3n2CCN(CC2CCCCC2)C3)c1 | i
O=C(c1ccc2nccn2c1)N1CCCCC1 | i
CN1CCCCCCN(C(=O)Cc2c[nH]c3ccccc23)[C@H]2CCC[C@H]2C1=O | i
COCCNC(=O)C[C@@H]1C[C@@H](C(C)C)[C@H](CNS(=O)(=O)c2ccccc2)C=C1C | i
C[S+](=O)([O-])c1cccc(-c2nccc3c(=O)cc(N4CCOCC4)oc23)c1 | 28µM*
C=CCNC(=O)c1ccc2cncn2c1 | 32µM*
COc1cc(F)ccc1-c1cc(-c2c(C)noc2C)cc2c1C(=O)N(C)C2 | 32µM*
O=C(c1ccc(O)cc1)C1CCN(C(=O)c2cccc(C(F)(F)F)c2)CC1 | i
COCCN=C1Nc2ncccc2NC12CCCN(C(=O)c1cccc(OC)c1)C2 (stereo not given) | 32µM*
COc1ccc2cc(S(=O)(=O)N3CCN(c4ccc(C)c(Cl)c4)CC3)ccc2c1 | i
O=C(NCc1ccc(Cl)cc1)[C@@H]1Cc2nc[nH]c2CN1Cc1cccs1 | i
O=C(NCC1CCOCC1)Nc1c(F)cccc1F | i
CN1CCC2(C1)CN(Cc1ccccc1)c1ccc(C(=O)NC3CC3)cc12 (stereo not given) | 35µM*
CCC(OC(=O)CN1C(=O)c2ccccc2C1=O)C(=O)NC1CCCC1 (stereo not given) | i
CCOC(=O)c1c(NC(=O)c2cc(C)on2)sc(C)c1C | i
O=C1Nc2ccc(-c3ccco3)cc2C(=O)N2CCN(C(=O)NC3CCCCC3)C[C@H]12 | 28µM*
SMILES | KDM5B inh
CN(C)C(=O)c1cc2c(s1)CCC(C(=O)N1CCN(c3cccc(Cl)c3)CC1)C2 (stereo not given) | i
CC(C)(C)CC(=O)N[C@H]1C[C@H]2C(=O)Nc3ccccc3C(=O)N2C1 | i
COc1ccc(-c2ccc3nnc(CNC(=O)COc4ccccc4)n3n2)cc1 | 28µM*
O=C(c1ccc(-c2ncc3cnc(-c4ccccc4)cn23)cc1)N1CCS(=O)(=O)CC1 | 35µM*
C/C(=N\NC(=O)c1cccc(Cl)c1)c1cccs1 | i
NCc1ccc(-c2ccc(OC(F)(F)F)cc2)cc1 | i
CCOc1ccc(C(=O)N2CCCC3(C2)Nc2cccnc2NC3=NC2CCCC2)cc1 (stereo not given) | 32µM*
COc1ccc(-c2cn3c(n2)CO[C@@H](CNC2CCOCC2)C3)cc1 | i
COc1ccc(C(=O)NC2CCN(c3cc(-c4ccc(F)cc4)[nH]n3)CC2)cc1F | i
CCn1cc(C(=O)N2CCN(c3ccc(F)cc3)CC2)c(=O)c2cc(S(=O)(=O)N(C)C3CCCCC3)ccc21 | i
COCCCNC(=O)C(C)(C)Oc1nn(Cc2cccnc2)c2ccc(COC)cc12 | i
O=C(c1ccccc1OCc1ccccc1)N1CCC2(CC1)[C@H](O)C[C@@H]2O | i
O=C(CCn1cccn1)NCc1ccc(Cl)cc1 | i
COc1cccc(COCC(O)CN2CCC(C(N)=O)CC2)c1 (stereo not given) | i
CCn1nccc1C(=O)NCCC1CCN(C(=O)Nc2cc(F)ccc2F)CC1 | i
Cc1nc(-c2c3n(c(=O)n(Cc4ccc(OC(F)(F)F)cc4)c2=O)CCCCC3)no1 | i
CC[C@H]1CN(C(=O)c2ccc(F)cc2)CC[C@H]1CC(=O)NCCOC | i
Cc1noc2c(-c3cccnc3NCCN3CCOCC3)cc(-c3ccccc3)nc12 | 35µM*
COc1ccccc1NC(=O)N1CCc2cc(OC)c(OC)cc2C1CNC(=O)C1CCCC1 (stereo not given) | i
COc1ccc(-c2nc(C3CC3)nc3c2CCN(CCC(C)C)CC3)cc1 | 79µM*
O=C(Nc1cccnc1)c1cnc2n1CCN(Cc1ccccc1)CC2 | i
COc1ccc(N2CCN(c3ncnc4c3nnn4C)CC2)cc1 | i
Nc1nc(SCC(=O)Nc2cccc(C(F)(F)F)c2)n[nH]1 | i
CCOC(=O)N1CCN(C(=O)CCc2ccc(S(=O)(=O)NCC(C)C)cc2)CC1 | i
Cc1ccccc1C(=O)N[C@@H]1CN(S(C)(=O)=O)C[C@H]1CN(C)C | i
CCC(C)NCc1ccc(C)s1 (stereo not given) | i
COC(=O)c1ccc(CNC(=O)c2nn(CC(C)C)c(=O)c3ccccc23)cc1 | i
